What all share (assay): DAPPL (digital affinity profiling via proximity ligation, sequencing); 10 mM Tris-HCl pH 7.5, 50 mM NaCl, 1 mM DTT, 4% glycerol, room temperature, 30 min; GST-TFs on glutathione beads, 16-mer random dsDNA library, 0.1% formaldehyde crosslink after washing; high values mean tight binding
Common to all, as to conditions: protein: recombinant; tags: N-terminal GST; dsDNA, one strand shown

Experiment [1] addresses T1, FLI1 (Homo sapiens, UniProt Q01543 1-452).
T1 sequence: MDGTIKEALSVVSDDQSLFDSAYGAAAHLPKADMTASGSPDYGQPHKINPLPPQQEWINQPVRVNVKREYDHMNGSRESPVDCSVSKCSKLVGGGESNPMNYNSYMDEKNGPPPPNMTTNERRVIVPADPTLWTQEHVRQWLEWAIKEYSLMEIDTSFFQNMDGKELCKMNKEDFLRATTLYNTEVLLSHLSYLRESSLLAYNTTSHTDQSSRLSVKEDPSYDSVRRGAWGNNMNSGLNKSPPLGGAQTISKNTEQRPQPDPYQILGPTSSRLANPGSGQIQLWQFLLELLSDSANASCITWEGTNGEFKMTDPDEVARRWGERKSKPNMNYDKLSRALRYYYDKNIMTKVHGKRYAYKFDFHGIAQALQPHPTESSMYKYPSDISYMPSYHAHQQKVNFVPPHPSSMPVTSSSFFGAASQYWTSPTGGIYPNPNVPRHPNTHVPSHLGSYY
Summed up:
(§1)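 Pools of DNA-barcoded human transcription factors, expressed in yeast as GST fusions on glutathione beads and combined with a tag-only sample, were incubated with 200 nmole of a 16-mer random double-stranded DNA library. Incubation took 30 min at room temperature in Tris/NaCl/DTT/glycerol buffer and was followed by washing, 0.1% formaldehyde crosslinking, proximity ligation (BsaI/T4 ligase, 1 h, 37 °C), PCR amplification and sequencing on an Illumina NextSeq500. Binding signal is the ratio of a hexamer's read frequency for a factor to its frequency for the tag-only sample.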

The target of experiment [2] is T2, ELK1 (Homo sapiens, UniProt P19419 1-428).
T2 sequence: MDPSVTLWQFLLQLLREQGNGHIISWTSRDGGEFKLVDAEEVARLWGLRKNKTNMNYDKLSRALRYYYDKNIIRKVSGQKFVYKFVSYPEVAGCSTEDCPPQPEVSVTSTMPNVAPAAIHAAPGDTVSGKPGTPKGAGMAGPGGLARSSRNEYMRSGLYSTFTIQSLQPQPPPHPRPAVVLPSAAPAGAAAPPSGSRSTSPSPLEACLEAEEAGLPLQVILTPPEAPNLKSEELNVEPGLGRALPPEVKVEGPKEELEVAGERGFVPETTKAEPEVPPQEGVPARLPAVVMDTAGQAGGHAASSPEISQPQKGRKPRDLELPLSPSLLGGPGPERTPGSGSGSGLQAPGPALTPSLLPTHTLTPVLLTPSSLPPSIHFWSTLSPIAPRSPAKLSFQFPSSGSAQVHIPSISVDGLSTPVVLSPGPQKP
Summed up: as §1

The target of experiment [3] is T3, GABPA (Homo sapiens, UniProt Q06546 1-454).
T3 sequence: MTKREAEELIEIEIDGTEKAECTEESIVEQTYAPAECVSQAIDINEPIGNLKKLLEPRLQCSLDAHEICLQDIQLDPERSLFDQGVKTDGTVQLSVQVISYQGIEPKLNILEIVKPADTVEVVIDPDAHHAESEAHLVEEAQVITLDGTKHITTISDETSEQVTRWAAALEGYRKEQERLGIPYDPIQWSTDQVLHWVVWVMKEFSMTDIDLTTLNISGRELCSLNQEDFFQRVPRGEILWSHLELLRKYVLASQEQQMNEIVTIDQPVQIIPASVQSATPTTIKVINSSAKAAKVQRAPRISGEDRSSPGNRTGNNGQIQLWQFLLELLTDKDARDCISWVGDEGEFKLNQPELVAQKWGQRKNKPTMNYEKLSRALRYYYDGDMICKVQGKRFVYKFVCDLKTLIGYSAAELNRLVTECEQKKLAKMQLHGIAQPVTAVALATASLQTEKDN
A digest of the protocol:
as §1

The target of experiment [4] is T4, ERG (Homo sapiens, UniProt P11308 1-479).
T4 sequence: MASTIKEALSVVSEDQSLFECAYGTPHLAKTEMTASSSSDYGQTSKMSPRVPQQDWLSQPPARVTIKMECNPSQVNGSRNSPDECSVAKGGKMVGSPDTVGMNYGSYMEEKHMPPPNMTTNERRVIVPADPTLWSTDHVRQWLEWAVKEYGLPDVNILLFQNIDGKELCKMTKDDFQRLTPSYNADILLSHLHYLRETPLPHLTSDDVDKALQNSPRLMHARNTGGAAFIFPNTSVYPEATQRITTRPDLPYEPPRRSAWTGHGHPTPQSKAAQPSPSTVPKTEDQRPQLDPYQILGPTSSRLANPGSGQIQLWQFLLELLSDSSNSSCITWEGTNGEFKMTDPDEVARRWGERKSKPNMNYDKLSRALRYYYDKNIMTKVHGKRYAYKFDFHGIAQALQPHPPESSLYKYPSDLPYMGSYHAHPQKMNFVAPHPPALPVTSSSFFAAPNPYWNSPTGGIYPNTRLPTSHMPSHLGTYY
Summed up: as §1

The target of experiment [5] is ELF1 (Homo sapiens, UniProt P32519 1-619). Summed up:
as §1

Experiment [6] concerns the target T5, EHF (Homo sapiens, UniProt Q9NZC4 1-300).
T5 sequence: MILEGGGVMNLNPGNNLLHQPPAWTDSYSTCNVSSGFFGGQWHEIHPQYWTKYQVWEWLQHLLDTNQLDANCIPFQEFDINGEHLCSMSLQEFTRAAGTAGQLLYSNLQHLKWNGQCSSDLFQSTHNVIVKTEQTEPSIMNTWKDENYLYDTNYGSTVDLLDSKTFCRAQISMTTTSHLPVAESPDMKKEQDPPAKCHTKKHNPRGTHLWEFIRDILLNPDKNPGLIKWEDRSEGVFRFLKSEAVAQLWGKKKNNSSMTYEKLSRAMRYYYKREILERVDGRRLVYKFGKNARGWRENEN
A digest of the protocol: as §1

Experiment [7] has as its target SPI1 (Homo sapiens, UniProt P17947 1-270). A digest of the protocol:
as §1

The target of experiment [8] is SPIB (Homo sapiens, UniProt Q01892 1-262). A digest of the protocol:
as §1

Experiment [9] addresses T6, ELK3 (Homo sapiens, UniProt P41970 1-407).
T6 sequence: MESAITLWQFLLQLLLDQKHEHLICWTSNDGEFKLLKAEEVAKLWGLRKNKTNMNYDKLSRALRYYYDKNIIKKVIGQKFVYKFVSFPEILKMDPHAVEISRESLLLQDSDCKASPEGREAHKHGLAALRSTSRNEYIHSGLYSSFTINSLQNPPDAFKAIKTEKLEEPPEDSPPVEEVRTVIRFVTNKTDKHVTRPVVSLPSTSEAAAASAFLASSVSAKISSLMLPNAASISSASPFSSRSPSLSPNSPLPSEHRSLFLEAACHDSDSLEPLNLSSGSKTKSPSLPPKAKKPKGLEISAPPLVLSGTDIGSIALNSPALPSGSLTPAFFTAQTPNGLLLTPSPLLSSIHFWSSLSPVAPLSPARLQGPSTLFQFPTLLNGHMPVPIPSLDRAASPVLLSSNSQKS
Summed up: as §1

Sequence of ELF1 (P32519 whole entry): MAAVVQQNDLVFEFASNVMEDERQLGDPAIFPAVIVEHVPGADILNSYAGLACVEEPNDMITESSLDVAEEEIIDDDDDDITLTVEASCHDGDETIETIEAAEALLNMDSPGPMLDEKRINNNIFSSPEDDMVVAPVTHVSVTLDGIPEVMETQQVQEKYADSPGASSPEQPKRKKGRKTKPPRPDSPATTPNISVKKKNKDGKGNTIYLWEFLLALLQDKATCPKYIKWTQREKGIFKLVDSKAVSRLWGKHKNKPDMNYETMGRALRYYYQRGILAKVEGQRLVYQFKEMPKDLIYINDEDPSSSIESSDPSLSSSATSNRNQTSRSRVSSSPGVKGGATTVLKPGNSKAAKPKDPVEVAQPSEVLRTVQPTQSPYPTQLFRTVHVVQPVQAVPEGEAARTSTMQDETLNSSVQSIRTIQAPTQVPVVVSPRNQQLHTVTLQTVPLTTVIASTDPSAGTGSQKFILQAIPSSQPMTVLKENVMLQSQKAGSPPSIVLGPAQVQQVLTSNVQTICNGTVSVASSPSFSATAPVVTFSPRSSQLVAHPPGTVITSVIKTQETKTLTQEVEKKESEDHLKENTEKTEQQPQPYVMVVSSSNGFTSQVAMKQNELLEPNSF
Sequence of SPIB (Q01892 whole entry): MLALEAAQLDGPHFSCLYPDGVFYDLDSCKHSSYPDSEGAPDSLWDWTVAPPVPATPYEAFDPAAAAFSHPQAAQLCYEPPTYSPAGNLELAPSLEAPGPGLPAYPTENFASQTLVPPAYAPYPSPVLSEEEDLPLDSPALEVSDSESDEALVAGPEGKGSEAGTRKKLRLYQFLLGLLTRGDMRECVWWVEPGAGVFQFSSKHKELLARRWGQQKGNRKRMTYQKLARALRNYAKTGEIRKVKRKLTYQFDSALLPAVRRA

On to ACCGAC, for which the binding signal in [1] was 1.41 fold enrichment (6-mer frequency, TF over GST control); in [2] it was 1.29 fold enrichment (6-mer frequency, TF over GST control); in experiment [3], 1.29 fold enrichment (6-mer frequency, TF over GST control); in experiment [4], 1.29 fold enrichment (6-mer frequency, TF over GST control); in experiment [5] it was 1.3 fold enrichment (6-mer frequency, TF over GST control); in [6] it was 1.23 fold enrichment (6-mer frequency, TF over GST control). Besides, the binding signal in [7] is 1.4 fold enrichment (6-mer frequency, TF over GST control); in experiment [8] it was 1.34 fold enrichment (6-mer frequency, TF over GST control); in [9], 1.35 fold enrichment (6-mer frequency, TF over GST control).
For the sequence AAATCA, the binding signal was 1.12 fold enrichment (6-mer frequency, TF over GST control) in experiment [1]; 1.19 fold enrichment (6-mer frequency, TF over GST control) in experiment [2]; 1.19 fold enrichment (6-mer frequency, TF over GST control) in experiment [3]; 1.18 fold enrichment (6-mer frequency, TF over GST control) in experiment [4]; 1.21 fold enrichment (6-mer frequency, TF over GST control) in [5]; 1.25 fold enrichment (6-mer frequency, TF over GST control) in experiment [6]. The binding signal in [7] was 1.26 fold enrichment (6-mer frequency, TF over GST control); in experiment [8], 1.2 fold enrichment (6-mer frequency, TF over GST control); in experiment [9] it was 1.18 fold enrichment (6-mer frequency, TF over GST control).
Take CGGCTC: the binding signal in experiment [1] is 1.27 fold enrichment (6-mer frequency, TF over GST control); in experiment [2], 1.29 fold enrichment (6-mer frequency, TF over GST control); in [3], 1.2 fold enrichment (6-mer frequency, TF over GST control); in experiment [4] it was 1.33 fold enrichment (6-mer frequency, TF over GST control); in experiment [5] it was 1.27 fold enrichment (6-mer frequency, TF over GST control); in experiment [6], 1.31 fold enrichment (6-mer frequency, TF over GST control). The binding signal is 1.33 fold enrichment (6-mer frequency, TF over GST control) in experiment [7]; 1.33 fold enrichment (6-mer frequency, TF over GST control) in experiment [8]; 1.31 fold enrichment (6-mer frequency, TF over GST control) in experiment [9].
As to CCTCGA, the binding signal was 1.33 fold enrichment (6-mer frequency, TF over GST control) in [1]; 1.26 fold enrichment (6-mer frequency, TF over GST control) in experiment [2]; 1.31 fold enrichment (6-mer frequency, TF over GST control) in experiment [3]; 1.3 fold enrichment (6-mer frequency, TF over GST control) in [4]; 1.27 fold enrichment (6-mer frequency, TF over GST control) in experiment [5]; 1.37 fold enrichment (6-mer frequency, TF over GST control) in experiment [6]. Besides, the binding signal in experiment [7] was 1.26 fold enrichment (6-mer frequency, TF over GST control); in experiment [8], 1.25 fold enrichment (6-mer frequency, TF over GST control); in experiment [9] it was 1.18 fold enrichment (6-mer frequency, TF over GST control).
On to AATCTT, for which the binding signal is 1.36 fold enrichment (6-mer frequency, TF over GST control) in [1]; 1.24 fold enrichment (6-mer frequency, TF over GST control) in experiment [2]; 1.28 fold enrichment (6-mer frequency, TF over GST control) in experiment [3]; 1.32 fold enrichment (6-mer frequency, TF over GST control) in [4]; 1.29 fold enrichment (6-mer frequency, TF over GST control) in experiment [5]; 1.29 fold enrichment (6-mer frequency, TF over GST control) in experiment [6]. Further, the binding signal in experiment [7] is 1.26 fold enrichment (6-mer frequency, TF over GST control); in experiment [8], 1.29 fold enrichment (6-mer frequency, TF over GST control); in [9] it was 1.44 fold enrichment (6-mer frequency, TF over GST control).
Regarding TCCTAC, the binding signal was 1.48 fold enrichment (6-mer frequency, TF over GST control) in experiment [1]; 1.46 fold enrichment (6-mer frequency, TF over GST control) in [2]; 1.43 fold enrichment (6-mer frequency, TF over GST control) in [3]; 1.42 fold enrichment (6-mer frequency, TF over GST control) in [4]; 1.31 fold enrichment (6-mer frequency, TF over GST control) in experiment [5]; 1.45 fold enrichment (6-mer frequency, TF over GST control) in [6]. Moreover, the binding signal is 1.52 fold enrichment (6-mer frequency, TF over GST control) in [7]; 1.65 fold enrichment (6-mer frequency, TF over GST control) in [8]; 1.56 fold enrichment (6-mer frequency, TF over GST control) in experiment [9].
On to GAACAA, for which the binding signal in experiment [1] was 1.17 fold enrichment (6-mer frequency, TF over GST control); in [2], 1.13 fold enrichment (6-mer frequency, TF over GST control); in experiment [3], 1.16 fold enrichment (6-mer frequency, TF over GST control); in experiment [4], 1.14 fold enrichment (6-mer frequency, TF over GST control); in experiment [5], 1.22 fold enrichment (6-mer frequency, TF over GST control); in experiment [6] it was 1.22 fold enrichment (6-mer frequency, TF over GST control). In addition, the binding signal in experiment [7] is 1.15 fold enrichment (6-mer frequency, TF over GST control); in experiment [8] it was 1.24 fold enrichment (6-mer frequency, TF over GST control); in experiment [9] it was 1.2 fold enrichment (6-mer frequency, TF over GST control).
On to CCCATT, for which the binding signal in [1] was 1.36 fold enrichment (6-mer frequency, TF over GST control); in experiment [2], 1.25 fold enrichment (6-mer frequency, TF over GST control); in experiment [3] it was 1.46 fold enrichment (6-mer frequency, TF over GST control); in [4], 1.41 fold enrichment (6-mer frequency, TF over GST control); in experiment [5], 1.39 fold enrichment (6-mer frequency, TF over GST control); in experiment [6], 1.24 fold enrichment (6-mer frequency, TF over GST control). The binding signal in experiment [7] is 1.47 fold enrichment (6-mer frequency, TF over GST control); in experiment [8], 1.27 fold enrichment (6-mer frequency, TF over GST control); in experiment [9], 1.41 fold enrichment (6-mer frequency, TF over GST control).
